# Experimental data published in PubChem BioAssay.
# The source made the active and inactive calls. Unless noted, no rule for the calls is given here.
# Assays:
# [1] = HepG2 liver cancer cell viability effects, profiling panel, resazurin fluorescence, 24 h, PK04 Diversity Set (AID 1172); settings: higher = more signal
# [2] = basal S. cerevisiae growth modulation, no modifier, primary screen, OD600, strain BY4716, 24 h, basal condition (AID 1173); settings: OD600, 24 h, higher = more signal, called active from +8 up or from −8 down
# [3] = MM1S myeloma cell viability, profiling panel, resazurin fluorescence, basal, 24 h, PK04 Diversity Set (AID 1174); settings: higher = more signal, called active from +8 up or from −8 down;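 also: MM1S multiple myeloma cell line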
# [4] = molecular target: Dihydroorotate dehydrogenase (quinone), mitochondrial (Plasmodium falciparum (isolate 3D7)) (UniProt Q08210); assay: PfDHODH enzyme inhibitors, primary screen, biochemical, C-terminal His tag, absorbance 600 nm (AID 1175); settings: DCIP absorbance 600 nm, higher = more signal, called active from +8 up or from −8 down;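 also: recombinant parasite enzyme with a five histidine tag at its C terminus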
# Dihydroorotate dehydrogenase (quinone), mitochondrial (Plasmodium falciparum (isolate 3D7)), sequence (Q08210 whole entry, looked up): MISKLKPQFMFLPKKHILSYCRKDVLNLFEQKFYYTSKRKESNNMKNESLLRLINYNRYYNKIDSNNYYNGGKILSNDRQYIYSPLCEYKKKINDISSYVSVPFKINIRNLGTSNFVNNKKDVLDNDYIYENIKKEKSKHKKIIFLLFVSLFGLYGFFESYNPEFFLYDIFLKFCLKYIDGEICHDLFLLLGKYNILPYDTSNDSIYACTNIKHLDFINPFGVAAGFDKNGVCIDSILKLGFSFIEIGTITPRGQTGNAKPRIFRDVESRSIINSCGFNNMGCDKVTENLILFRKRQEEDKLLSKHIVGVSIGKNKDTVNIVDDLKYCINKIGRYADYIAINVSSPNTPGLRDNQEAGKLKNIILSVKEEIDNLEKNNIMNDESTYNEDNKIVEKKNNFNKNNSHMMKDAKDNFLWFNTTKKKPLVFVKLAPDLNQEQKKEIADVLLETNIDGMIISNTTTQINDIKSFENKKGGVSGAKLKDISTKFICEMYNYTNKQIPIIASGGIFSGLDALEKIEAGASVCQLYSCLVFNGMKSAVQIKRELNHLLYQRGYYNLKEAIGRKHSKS
# [5] = P. aeruginosa biofilm formation inhibitors, primary screen, strain PAO1, LB-PBS medium, absorbance 600 nm (AID 1176); settings: P. aeruginosa PAO1 growth/biofilm, A600, 12 h; higher = more signal
# [6] = S. cerevisiae RM11-1a growth modifiers, primary screen, strain RM11-1a, OD600, basal, 24 h (AID 1177); settings: OD600, 24 h, higher = more signal, called active from +8 up or from −8 down;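 also: cultures grown under basal conditions with no added stressor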
# [7] = E. coli acrAB mutant growth effects, primary screen, E. coli filamentation inducers, strain DRC39, OD650, 24 h (AID 1178); settings: higher = more signal, called active from +8 up or from −8 down;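 also: growth measured as culture turbidity by optical density at 650 nm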
# [8] = E. coli acrAB mutant growth effects, primary screen, E. coli filamentation inducers, strain DRC39, OD650, 48 h (AID 1179);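 also: screen aims at cell division blockers that make cells filament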; settings: E. coli DRC39 delta-acrAB growth, higher = more signal, called active from +8 up or from −8 down
# [9] = RPMI8226 myeloma cell viability, profiling panel, resazurin fluorescence, basal, 24 h, PK04 Diversity Set (AID 1180); settings: higher = more signal;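 also: RPMI8826 multiple myeloma cell line at 5000 cells per well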
# [10] = molecular target: E3 ubiquitin-protein ligase XIAP (Homo sapiens) (UniProt P98170); assay: XIAP binders, primary screen, biophysical, small-molecule microarray, fluorescence 635 nm (AID 1181); settings: small-molecule microarray binding, higher = more signal;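 also: score merges 667 nm emission and signal to noise over triplicate slides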
# E3 ubiquitin-protein ligase XIAP (Homo sapiens), sequence (P98170 whole entry, looked up): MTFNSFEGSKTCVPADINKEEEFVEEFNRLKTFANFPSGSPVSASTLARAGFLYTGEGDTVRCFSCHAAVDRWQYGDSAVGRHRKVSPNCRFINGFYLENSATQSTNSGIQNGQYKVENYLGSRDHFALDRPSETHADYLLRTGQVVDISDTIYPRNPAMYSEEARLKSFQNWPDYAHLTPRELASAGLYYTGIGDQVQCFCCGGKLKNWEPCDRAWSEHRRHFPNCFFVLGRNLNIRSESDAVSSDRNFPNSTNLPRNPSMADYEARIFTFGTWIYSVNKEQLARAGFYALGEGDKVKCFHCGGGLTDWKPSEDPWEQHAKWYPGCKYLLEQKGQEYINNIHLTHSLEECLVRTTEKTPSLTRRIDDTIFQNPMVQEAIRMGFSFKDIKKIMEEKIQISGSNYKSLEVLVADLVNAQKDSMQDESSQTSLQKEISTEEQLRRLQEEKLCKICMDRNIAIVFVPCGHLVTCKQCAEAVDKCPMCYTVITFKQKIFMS
# [11] = tested on: XIP peptide (Xip251-270) binding; assay: small-molecule binders of XIP peptide, primary screen, biochemical, small-molecule microarray, fluorescence 635/667 nm, 0.1 µg/mL protein (AID 1182); settings: fluorescent protein binding, 635 nm, higher = more signal, called active from +8 up or from −8 down
# XIP peptide (Xip251-270) = assay: small-molecule binders of XIP peptide, primary screen, biochemical, small-molecule microarray, fluorescence 635/667 nm, 0.5 µg/mL protein (AID 1183); settings: small-molecule microarray binding, fluorescence 635 nm; higher = more signal
# [12] = Plasmodium falciparum growth inhibition, primary screen, strain 3D7, DAPI fluorescence, 100 nL (AID 1184);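 also: parasites grown inside human red blood cells in medium with human serum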; settings: P. falciparum 3D7 growth, 3 d, higher = more signal
# [13] = molecular target: Homeobox protein Hox-A13 (Mus musculus) (UniProt Q62424); assay: inhibitors of HoxA13-DNA binding, primary screen, biochemical, fluorescence polarization, labeled oligonucleotide (AID 1185); settings: 15 min, higher = more signal, called active from +8 up or from −8 down
# Homeobox protein Hox-A13 (Mus musculus), sequence (Q62424 whole entry, looked up): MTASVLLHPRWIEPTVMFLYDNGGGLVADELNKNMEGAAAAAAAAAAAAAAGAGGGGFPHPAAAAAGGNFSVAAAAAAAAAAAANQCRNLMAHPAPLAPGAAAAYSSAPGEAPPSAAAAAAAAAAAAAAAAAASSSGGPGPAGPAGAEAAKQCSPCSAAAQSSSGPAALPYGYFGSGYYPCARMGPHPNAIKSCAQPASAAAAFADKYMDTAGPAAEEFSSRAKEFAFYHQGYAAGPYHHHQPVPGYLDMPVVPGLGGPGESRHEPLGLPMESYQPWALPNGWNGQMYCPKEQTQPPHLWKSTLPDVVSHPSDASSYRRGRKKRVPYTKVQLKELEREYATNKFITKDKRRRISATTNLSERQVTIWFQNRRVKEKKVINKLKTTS
# [14] = inhibitors of hydroxyurea-induced Chk1 phosphorylation, primary screen, imaging, HeLa, phospho-Chk1 antibody, percent positive cells (AID 1186); settings: hydroxyurea-induced phospho-Chk1 immunofluorescence imaging, higher = more signal
# [15] = inhibitors of hydroxyurea-induced Chk1 phosphorylation, primary screen, imaging, HeLa, phospho-Chk1 nuclear intensity (AID 1187); settings: hydroxyurea-induced phospho-Chk1 immunofluorescence imaging, higher = more signal
structure (smiles),measurement,setting,value
COC(=O)[C@@]1(Cc2ccccc2)N=C(c2ccc(OCCCO)cc2)O[C@H]1c1ccccc1,z-score,[1],-0.882
same,z-score,[2],-2.46 (inactive)
same,z-score,[3],-2.96 (inactive)
same,composite z-score,[4],1.14 (inactive)
same,z-score,[5],0.991 (inactive)
same,z-score,[6],1.47 (inactive)
same,z-score,[7],2.8 (inactive)
same,z-score,[8],0.608 (inactive)
same,z-score,[9],-2.43
same,composite z-score,[10],0.244
same,composite z-score,[11],1.16 (inactive)
same,composite z-score,XIP peptide (Xip251-270),0.743
same,z-score,[12],-1.92
same,z-score,[13],-4.38 (inactive)
same,z-score,[14],-0.343 (inactive)
same,z-score,[15],-0.094 (inactive)
CC(C)=CCCC(C)=CC(O)C1C=CC2C(=O)N(C)C(=O)C2N1Nc1ccccc1 (stereo not given),z-score,[1],-1.34
same,z-score,[2],-4.94 (inactive)
same,z-score,[3],-1.37 (inactive)
same,composite z-score,[4],0.0684 (inactive)
same,z-score,[5],1.51 (inactive)
same,z-score,[6],0.938 (inactive)
same,z-score,[7],-0.261 (inactive)
same,z-score,[8],0.0052 (inactive)
same,z-score,[9],-2.03
same,composite z-score,[10],0.123
same,composite z-score,[11],0.438 (inactive)
same,composite z-score,XIP peptide (Xip251-270),0.624
same,z-score,[12],-0.49
same,z-score,[13],-3.34 (inactive)
same,z-score,[14],-1.1 (inactive)
same,z-score,[15],-1.34 (inactive)
C=C(COC)/C(=C/C[C@@H](OC(=O)c1ccncc1)c1ccc(CO)o1)c1cc(C(=O)OC)ccc1OC,z-score,[1],0.755
same,z-score,[2],-0.439 (inactive)
same,z-score,[3],0.0477 (inactive)
same,composite z-score,[4],-2.14 (inactive)
same,z-score,[5],1.03 (inactive)
same,z-score,[6],0.0707 (inactive)
same,z-score,[7],1.19 (inactive)
same,z-score,[8],1.03 (inactive)
same,z-score,[9],0.515
same,composite z-score,[10],1.7
same,composite z-score,[11],0.215 (inactive)
same,composite z-score,XIP peptide (Xip251-270),0.838
same,z-score,[12],-0.644
same,z-score,[13],-4.26 (inactive)
same,z-score,[14],-0.255 (inactive)
same,z-score,[15],-0.162 (inactive)
NCCCCCCNC(=O)[C@@H]1C[C@@H]2C(=O)NCC(=O)N2[C@@H]1c1ccc(O)cc1,z-score,[1],-0.45
same,z-score,[2],0.333 (inactive)
same,z-score,[3],1.02 (inactive)
same,composite z-score,[4],0.99 (inactive)
same,z-score,[5],0.696 (inactive)
same,z-score,[6],0.681 (inactive)
same,z-score,[7],-0.0366 (inactive)
same,z-score,[8],-0.697 (inactive)
same,z-score,[9],0.08
same,composite z-score,[10],0.0761
same,composite z-score,[11],-0.0092 (inactive)
same,composite z-score,XIP peptide (Xip251-270),0.755
same,z-score,[12],-0.634
same,z-score,[13],-1.98 (inactive)
same,z-score,[14],0.563 (inactive)
same,z-score,[15],0.457 (inactive)
CC(C)C[C@@H]1NC(=O)[C@@H]2C[C@H](C(=O)NCc3ccc(F)cc3)[C@H](c3cccc(OCCO)c3)N2C1=O,z-score,[1],0.137
same,z-score,[2],-0.929 (inactive)
same,z-score,[3],0.279 (inactive)
same,composite z-score,[4],-1.26 (inactive)
same,z-score,[5],0.475 (inactive)
same,z-score,[6],-0.694 (inactive)
same,z-score,[7],1.46 (inactive)
same,z-score,[8],1.48 (inactive)
same,z-score,[9],0.919
same,composite z-score,[10],-0.052
same,composite z-score,[11],0.832 (inactive)
same,composite z-score,XIP peptide (Xip251-270),0.421
same,z-score,[12],0.124
same,z-score,[13],-3.95 (inactive)
same,z-score,[14],0.465 (inactive)
same,z-score,[15],0.554 (inactive)
